40 sequences from the OligoGym collection can be followed below.
Also: reference of the scale not given here.

For the first experiment, the target named is ROPN1. Briefly: pooled miR-30 sensor sort-seq; sequence = guide strand. The following applies: shRNA.
Sequence TTCCATGTAGTTTAGCATCCTG yielded a sensor-assay potency score (higher = more potent) of -0.0226. Turning to TGAAGTACAATCATCTCTGTAT, the sensor-assay potency score (higher = more potent) is 0.335.

Sequence ATCAGGGCCAATTACTTCCTGT yielded a sensor-assay potency score (higher = more potent) of -0.778. Turning to ATTCTGAAGTACAATCATCTCT, the sensor-assay potency score (higher = more potent) was 0.029. The sequence TCCATGTAGTTTAGCATCCTGC yielded a sensor-assay potency score (higher = more potent) of -1.26. In turn, AACTGGAAGGTGCTGAACGGGA gave a sensor-assay potency score (higher = more potent) of -0.696. On the same count and under the same terms, as for TCTGAAGTACAATCATCTCTGT, the figure is 0.301; as for TTCTGAAGTACAATCATCTCTG, 0.437.

A further experiment deals with RORB. The description is as above. The following applies: shRNA.
Sequence TATCTGTTTGATTCCAGTCATG came in with a sensor-assay potency score (higher = more potent) of -1.6. On to TTGATCATTTTGACAGAGCTCC, for which the sensor-assay potency score (higher = more potent) was found to be 0.0925. On the same count and under the same terms, then TTGCTTAAATACCTGCAGCTTC, with -0.375. Consider TTCCAGTCATGTCAAGTCCTGA, for which the sensor-assay potency score (higher = more potent) was -0.578.

In turn, TTTAATTTCTTCATAGGTGTGG came in with a sensor-assay potency score (higher = more potent) of 0.75. On the same count and under the same terms, then TTAAACAGTTTCTCTGCCTTGG, with 0.233; and TTGTTCTGCTGGCTCCTCCTAA, with -0.741; and ATCATTTTGACAGAGCTCCATG, with -1.14. Still for that read-out and setting: then TATAACGGAGGAAACAGTGTAT, with 0.0235; and TTCACATGTGATGACTCCGTAG, with -1.17.

In turn, TAGGGCAAGACACTTCTGCAGT came in with a sensor-assay potency score (higher = more potent) of -0.56. In turn, TTAATTTCTTCATAGGTGTGGG returned a sensor-assay potency score (higher = more potent) of 0.03.

For the next experiment, the target named is RPF2. Described as above. Particulars: shRNA.
Take TAATTTATAAAGGTCATCCGAT: the sensor-assay potency score (higher = more potent) is -0.21. For ATAATCTTCTGTTACATCGAAA, the sensor-assay potency score (higher = more potent) is -0.564. Turning to TTTCAGTGCATACACATCTTTA, the sensor-assay potency score (higher = more potent) was -0.778.

Consider TTCAACAGCAACTTATAGCTTC, for which the sensor-assay potency score (higher = more potent) turned out to be 0.301. With TCTTTTTATATAGTACACCGTA, the sensor-assay potency score (higher = more potent) was -0.652. Still for that read-out and setting: then TAGTCTTCTATAATCTTCTGTT, with -0.606; and TTAGTCTTCTATAATCTTCTGT, with 0.354; and TTGTAGTTTGCTTAGGTCTTGC, with -0.359. In the case of TTACATCGAAATCATCGCCAGC, the sensor-assay potency score (higher = more potent) was -0.787. Take TTTGCTTAGGTCTTGCTTCTGC: the sensor-assay potency score (higher = more potent) turned out to be 0.678. As to TTATATAGTACACCGTATGGTT, the sensor-assay potency score (higher = more potent) was -0.793. For TTAAGTACTTTTGTCACTGTTG, the sensor-assay potency score (higher = more potent) was -0.124.

The target of a further experiment is RPL19. Described as above. Particulars: shRNA.
TTACCTATGCCCATGTGCCTGC came in with a sensor-assay potency score (higher = more potent) of -0.132. As for TGTTTTTGAACACATTCCCCTT, the sensor-assay potency score (higher = more potent) is -1.21. For ATACATGTGGCGATCGATCTTC, the sensor-assay potency score (higher = more potent) was determined as 0.46.

Sequence AAGTCTTGATGATCTCCTCCTT registered a sensor-assay potency score (higher = more potent) of 0.211. With TTGATGATCTCCTCCTTCTTGG, the sensor-assay potency score (higher = more potent) turned out to be 0.222. Turning to TAAAGTCTTGATGATCTCCTCC, the sensor-assay potency score (higher = more potent) stood at 0.336.

In turn, TTCATTGGTCTCATTGGGGTCT had a sensor-assay potency score (higher = more potent) of 0.294. For the sequence TACAGGCTGTGATACATGTGGC, the sensor-assay potency score (higher = more potent) was -1.14.
